# System: LIMK2
# Settings: concentration: 1 μM, replicates: in singlicate; n = 1
# 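Note: KINOMEscan kinase panel screen.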
row,Compound,%Inh
1,COc1ccc(Nc2nccc(N3CCC(NC(=O)Nc4cccc(OC)c4)C3)n2)cc1 (stereo not shown) [GSK1379742],0%
2,Cc1ccc(C)c(NC(=O)NC2CCN(c3ccnc(Nc4ccc(F)cc4)n3)C2)c1 (stereo not shown) [GSK1379720],0%
3,c1ccc(-c2n[nH]cc2Nc2ccnc3ccccc23)nc1 [GW694077],13%
4,COc1cc(Nc2nccc(N3CCC(NC(=O)Nc4cccc(C(C)=O)c4)C3)n2)cc(OC)c1OC (stereo not shown) [GSK1379753],43%
5,O=C(Nc1cccc(-c2nn3ncccc3c2-c2ccnc(Nc3ccccc3)n2)c1)c1c(F)cccc1F [GSK198271],0%
6,c1ccc(-c2cnc3nccnn23)cc1 [AH20685],0%
7,Cl.c1ccc(-c2ccc3c(Nc4ccc5[nH]ncc5c4)ccnc3c2)nc1 [GW440137],23%
8,Fc1ccc(-c2ncn(C3CCNCC3)c2-c2ccnc(Oc3ccc(-c4ccccc4)cc3)n2)cc1 [SB-245391],0%
9,Clc1ccc(-c2nn3ncccc3c2-c2ccnc(Nc3ccc4c(c3)OCCO4)n2)cc1 [GW829116],0%
10,Cc1ccc(F)c(C(=O)Nc2cccc(-c3nn4ccccc4c3-c3ccnc(Nc4cccc(F)c4)n3)c2)c1F [GSK361061],15%
11,CNC(=O)c1ccccc1Nc1nc(Nc2ccc(N3CCOCC3)cc2)ncc1Cl.Cl [GSK1576028],30%
12,Cc1cccc(Nc2nc(N[C@H]3CCNC3)ncc2C(N)=O)c1.Cl [GSK2197149],0%
13,CCn1c(-c2nonc2N)nc2c(C#CC(C)(C)O)nc(OC[C@H](N)c3ccccc3)cc21 [GSK943949],6%
14,COc1cc(Nc2ncc3c(C)nc(-c4cc5ccccc5[nH]4)n3n2)cc(OC)c1OC [GW869516],4%
15,Cl.NC(=O)c1cccc(Nc2nccc(Nc3ccc(Oc4c(Cl)cccc4Cl)c(Cl)c3)n2)c1 [GW659009],0%
16,Cl.c1ccc(-c2ccc3c(Nc4ccc5[nH]ccc5c4)ccnc3c2)nc1 [GW440138],0%
17,CN1CCN(CCCNc2nccc(-c3c(-c4ccc(F)cc4)nn4cc(C(F)(F)F)ccc34)n2)CC1 [GW621581],0%
18,O=C(Nc1n[nH]c2cc(-c3ccoc3)ccc12)C1CC1 [SB-738481],22%
19,COc1cccc(C2=C(Nc3ccc(Cl)c(C(=O)O)c3)C(=O)NC2=O)c1 [SB-390769],0%

row,Compound,%Inh
1,COc1cccc(-c2ccc3c(NC(=O)C4CC4)n[nH]c3n2)c1 [SB-710903],55%
2,COc1cccc(NC(=O)NC2CCN(c3ccnc(Nc4cc(OC)c(OC)c(OC)c4)n3)C2)c1 (stereo not shown) [GSK1379763],34%
3,CN(C)S(=O)(=O)c1cc(-c2ccc3nccc(-c4cccc(S(N)(=O)=O)c4)c3c2)cnc1N [GSK1669921],5%
4,Cn1cc(-c2ccc3c(c2)CCN3C(=O)Cc2cccc(F)c2)c2c(N)ncnc21 [GSK2603358],0%
5,COc1ccc(CNC(=O)NC2CCN(c3ccnc(Nc4ccc(F)cc4)n3)CC2)cc1 [GSK1379788],0%
6,O=C(Nc1cccc(-c2nn3ccccc3c2-c2ccnc(Nc3cccc(F)c3)n2)c1)c1c(F)ccc(F)c1Cl [GSK357952],0%
7,Cl.Cl.NCC(NCc1ccc(-c2ccnc3[nH]ccc23)s1)c1ccccc1 (stereo not shown) [GSK1321565],20%
8,CCc1ccc(-c2ccc3c(c2)-c2c(cnn2C)S(=O)(=O)N3C)cc1,0%
9,O=C(O)C(F)(F)F.O=C(O)C(F)(F)F.O=c1[nH]ccc2nc(N[C@@H]3CCCNC3)nc(Nc3ccc(S(=O)(=O)N4CCOCC4)cc3)c12 [GSK2177277],0%
10,Cc1occc1-c1ncc(OC[C@@H](N)Cc2c[nH]c3ccccc23)cc1-c1ccc2[nH]nc(C)c2c1.O=C(O)C(F)(F)F [GSK682037],0%
11,COCCOCCOc1cc2ncc3c4ccc(C#N)cc4[nH]c3c2cc1OC,1%
12,CN(C)Cc1ccc(-c2ccc3c(Nc4ccc(Oc5ccccn5)cc4)ccnc3c2)o1 [GW567148],0%
13,Cc1ccc(C(=O)N2CC[C@@H](O)C2)cc1-n1c(C)cc(OCc2ccc(F)cc2F)c(Br)c1=O,0%
14,Cn1cc(-c2[nH]c3cc(NC(=O)[C@H](N)C4CCCCC4)cc4c3c2C=NNC4=O)cn1,96.6%
15,COc1cc(Nc2nccc(-c3c(-c4cccc(NC(=O)c5c(F)cccc5F)c4)nn4ncccc34)n2)cc(OC)c1OC [GSK327238],8%
16,CC(=O)Nc1nc2cnc(Nc3cc(NC(=O)c4cccc(C5(C#N)CC5)c4Cl)ccc3C)nc2s1,0%
17,Cc1ccc(C(=O)Nc2ccc(Nc3ccnc4cc(-c5nccs5)ccc34)cc2O)cc1.Cl [GW494702],0%
18,Nc1ncc(-c2cccnc2)c2scc(-c3ccc4c(c3)CCN4C(=O)Cc3ccccc3)c12 [GSK683281],36%
